Here are results for five compounds from PubChem BioAssay.

Structures are written as SMILES. Active and inactive are the calls of the source. Unless noted, how the calls were made is not given here.

The nature of test [1]: compounds binding Alexa647 anti-His antibody – biochemical, small-molecule microarray, 635 nm fluorescence, artefact control for SMM control protein annotation, primary screen (AID 1128).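 Further: score merges feature fluorescence with signal-to-noise for each printed compound spot.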 To be noted: higher = more signal.
Test [2] deals with Human papillomavirus type 1a E7 protein (residues 1-88). Description: HPV1a E7 small-molecule binders, primary screen, biochemical, small-molecule microarray, residues 1-88, 635 nm (AID 1129). Conditions: small-molecule microarray binding, fluorescence 635 nm; higher = more signal.
For test [3], the target named is Focal adhesion kinase 1 (Homo sapiens) (UniProt Q05397). Description: PTK2 protein binding on printed compound slides – biochemical, small-molecule microarray, 635/667 nm fluorescence, BSA, DTT, primary screen (AID 1130).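 Further: composite of spot emission at 667 nm and signal to noise over triplicate slides.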 Conditions: 635 nm fluorescence, higher = more signal.
Test [4] concerns Fibrinogen (Alexa647-labelled). Description: Alexa647-fibrinogen binding to printed small molecules – biochemical, small-molecule microarray, 635/667 nm fluorescence, artefact control for SMM control-protein annotation, profiling panel (AID 1131).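 Further: z-score merges 667 nm fluorescence with per-spot signal-to-noise over triplicate slides.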 Conditions: fibrinogen-A647 binding fluorescence, higher = more signal.
Test [5] addresses Follistatin (Homo sapiens) (UniProt P19883). Description: FST protein binding to printed compounds – biochemical, small-molecule microarray, 635/667 nm fluorescence, primary screen (AID 1132). Conditions: 635 nm fluorescence, higher = more signal.
Test [6] addresses Fibroblast growth factor 2 (Homo sapiens) (UniProt P09038). Put plainly: basic fibroblast growth factor binding to printed compounds – biochemical, small-molecule microarray, 635/667 nm fluorescence, primary screen (AID 1133). To be noted: FGF2, fluorescence 635/667, higher = more signal.
Test [7] is described as follows: JC-1 mitochondrial potential readout, lung cancer cells – cell-based, A549, JC-1 fluorescence, basal, 24 h, 100 nL, profiling panel (AID 1138).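 Further: A549 lung adenocarcinoma cells under basal conditions with no added stimulus; test concentration not given here.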 Conditions: higher = more signal.
A further test relates to Lefty1. Description: Lefty1 protein binding to printed compounds – biochemical, small-molecule microarray, 635/667 nm fluorescence, primary screen (AID 1139). Conditions: fluorescence 635/667, higher = more signal.
Test [8] relates to wheat germ agglutinin (Triticum aestivum), Alexa647-labelled. Description: Alexa647-WGA lectin binding to printed small molecules – biochemical, small-molecule microarray, 635/667 nm fluorescence, artefact control for SMM control-protein annotation, profiling panel (AID 1140).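 Further: score merges 667 nm feature emission with signal to noise over triplicate slides.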 Conditions: WGA-A647 binding, 635 nm fluorescence, higher = more signal.
The target of test [9] is Luciferin 4-monooxygenase (Photinus pyralis) (UniProt P08659). Put plainly: inhibition of purified Photinus pyralis luciferase – biochemical, luminescence, purified enzyme, 2006 set, primary screen (AID 1141).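 Further: cell-free assay with purified firefly luciferase at 100 ng per well in PBS; test concentration not given here.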 To be noted: purified firefly luciferase, SteadyGlo luminescence, 30 min; higher = more signal, called active from +8 up or from −8 down.
Test [10] deals with Wnt5a (protein binding on small-molecule microarray). Put plainly: small molecules binding Wnt5a protein – biophysical, small-molecule microarray, 635/667 nm fluorescence, primary screen (AID 1142).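 Further: fluorescence read at 667 nm with signal to noise per printed feature.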 Conditions: 635 nm fluorescence, higher = more signal.
Test [11] is described as follows: ATP-based viability of Huh7 replicon cells – cell-based, CellTiter-Glo luminescence, basal, 48 h, cytotoxicity control for HCV replication inhibitor project, primary screen (AID 1143).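 Further: Huh7 hepatoma cells carrying a hepatitis C replication reporter with no stimulus; test concentration not given here.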 Conditions: higher = more signal, called active from +8 up or from −8 down.
Test [12] can be described thus: Pseudomonas biofilm growth suppression – PAO1 strain, BacTiter-Glo luminescence, LB-PBS, primary screen (AID 1144). To be noted: P. aeruginosa PAO1 biofilm, 12 h, higher = more signal.
Test [13] can be described thus: basal CRE-LacZ reporter activity in PC12 – cell-based, unstimulated, primary screen (AID 1145). To be noted: no forskolin, luminescence, 4.5 h, higher = more signal, called active from +8 up or from −8 down.
A short description of test [14]: forskolin-driven CRE-LacZ activity in PC12 – cell-based, CRE-LacZ reporter, forskolin-stimulated, primary screen (AID 1146).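 Further: PC12 cells with 6xCRE LacZ reporter stimulated by forskolin 10 µM; beta-galactosidase reporter signal reflecting CREB driven transcription.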 Conditions: luminescence, 4.5 h, higher = more signal, called active from +8 up or from −8 down.
The target in test [15] is Streptavidin (Streptomyces avidinii) (UniProt P22629). Description: compounds binding control protein streptavidin – biophysical, small-molecule microarray, 635/667 nm fluorescence, artefact control for SMM compound annotation, primary screen (AID 1147).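 Further: signal reflects streptavidin binding to arrayed compounds as a control protein.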 To be noted: higher = more signal.
Test [16] in a line: probe aInhba binding on compound microarray – biochemical, small-molecule microarray, 635/667 nm fluorescence, primary screen (AID 1148).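 Further: score merges 667nm spot fluorescence with signal-to-noise for antibody binding to printed compounds.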 To be noted: higher = more signal.
In test [17] the target is Torsin-1A (Homo sapiens) (UniProt O14656). Put plainly: TOR1A wild-type binding on microarray – cell lysate, small-molecule microarray, lysate, 635/667 nm, primary screen (AID 1149). To be noted: COS7 hTOR1A-WT lysate, 635 nm fluorescence, higher = more signal.
For test [18] the target is unchanged. Put plainly: torsin A mutant lysate binding on microarrays – cell lysate, small-molecule microarray, COS7 lysate, 635/667 nm fluorescence, primary screen (AID 1150).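 Further: score pools 667 nm emission and signal to noise measuring lysate protein binding.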 Conditions: COS7 hTOR1A mutant lysate, 635 nm fluorescence, higher = more signal.
Test [19] concerns Sonic hedgehog protein (Shh). Put plainly: Sonic hedgehog microarray binding compounds – biochemical, small-molecule microarray, 635/667 nm fluorescence, primary screen (AID 1151).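 Further: Shh protein binding to compounds spotted on small-molecule microarray slides; score combines spot fluorescence intensity with signal-to-noise across triplicate slides.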 To be noted: 635 nm fluorescence, higher = more signal.

Chain of Follistatin (Homo sapiens) (P19883 whole entry, looked up): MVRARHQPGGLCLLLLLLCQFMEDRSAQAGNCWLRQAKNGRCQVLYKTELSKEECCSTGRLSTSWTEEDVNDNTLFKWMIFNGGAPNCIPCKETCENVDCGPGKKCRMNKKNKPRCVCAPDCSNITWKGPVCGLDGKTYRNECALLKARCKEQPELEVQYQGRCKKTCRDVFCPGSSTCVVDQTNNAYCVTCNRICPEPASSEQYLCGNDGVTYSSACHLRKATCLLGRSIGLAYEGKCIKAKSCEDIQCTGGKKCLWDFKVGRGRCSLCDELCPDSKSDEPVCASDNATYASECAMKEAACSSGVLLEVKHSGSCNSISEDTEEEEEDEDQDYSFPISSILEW
Chain of Luciferin 4-monooxygenase (Photinus pyralis) (P08659 whole entry, looked up): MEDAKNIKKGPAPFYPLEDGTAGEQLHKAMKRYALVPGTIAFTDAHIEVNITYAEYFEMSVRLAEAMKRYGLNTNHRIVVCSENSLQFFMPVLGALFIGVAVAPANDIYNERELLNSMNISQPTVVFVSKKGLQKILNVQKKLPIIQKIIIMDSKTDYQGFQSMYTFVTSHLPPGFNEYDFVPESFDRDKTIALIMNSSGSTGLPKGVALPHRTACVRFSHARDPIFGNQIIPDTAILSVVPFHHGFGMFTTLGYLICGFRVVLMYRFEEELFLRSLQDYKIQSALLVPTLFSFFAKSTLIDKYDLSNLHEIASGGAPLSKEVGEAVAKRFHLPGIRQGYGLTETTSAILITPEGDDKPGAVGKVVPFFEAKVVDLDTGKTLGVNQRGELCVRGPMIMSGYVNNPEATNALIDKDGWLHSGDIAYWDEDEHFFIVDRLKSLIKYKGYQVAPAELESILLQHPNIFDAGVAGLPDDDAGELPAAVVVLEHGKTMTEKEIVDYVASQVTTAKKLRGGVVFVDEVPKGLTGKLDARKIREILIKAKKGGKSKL
Chain of Focal adhesion kinase 1 (Homo sapiens) (Q05397 whole entry, looked up): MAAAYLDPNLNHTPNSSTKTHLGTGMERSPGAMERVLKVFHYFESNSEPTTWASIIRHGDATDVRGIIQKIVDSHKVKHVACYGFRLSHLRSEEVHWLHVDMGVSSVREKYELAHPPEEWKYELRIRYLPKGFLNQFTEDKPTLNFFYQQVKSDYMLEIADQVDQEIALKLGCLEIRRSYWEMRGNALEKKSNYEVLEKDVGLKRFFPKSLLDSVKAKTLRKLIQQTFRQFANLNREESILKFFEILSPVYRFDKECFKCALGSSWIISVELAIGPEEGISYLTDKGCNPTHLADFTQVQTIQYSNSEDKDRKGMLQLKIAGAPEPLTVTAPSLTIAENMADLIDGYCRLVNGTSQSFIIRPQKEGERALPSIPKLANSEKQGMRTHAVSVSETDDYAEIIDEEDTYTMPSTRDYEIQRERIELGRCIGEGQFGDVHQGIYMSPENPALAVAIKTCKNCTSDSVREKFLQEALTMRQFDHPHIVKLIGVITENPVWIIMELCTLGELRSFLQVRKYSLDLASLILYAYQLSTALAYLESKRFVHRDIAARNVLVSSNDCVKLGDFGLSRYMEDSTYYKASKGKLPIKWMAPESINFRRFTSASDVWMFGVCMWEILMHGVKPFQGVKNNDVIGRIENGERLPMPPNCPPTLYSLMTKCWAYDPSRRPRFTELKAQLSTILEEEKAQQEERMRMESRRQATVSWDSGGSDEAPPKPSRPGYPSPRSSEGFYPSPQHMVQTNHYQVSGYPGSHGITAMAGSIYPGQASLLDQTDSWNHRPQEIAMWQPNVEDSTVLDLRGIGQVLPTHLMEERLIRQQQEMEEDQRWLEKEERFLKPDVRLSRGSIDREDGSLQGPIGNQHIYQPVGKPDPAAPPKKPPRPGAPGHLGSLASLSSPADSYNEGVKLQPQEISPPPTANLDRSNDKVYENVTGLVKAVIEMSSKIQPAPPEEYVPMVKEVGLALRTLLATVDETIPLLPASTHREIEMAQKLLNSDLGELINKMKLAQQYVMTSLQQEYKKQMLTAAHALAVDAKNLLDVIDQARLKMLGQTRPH
Chain of Torsin-1A (Homo sapiens) (O14656 whole entry, looked up): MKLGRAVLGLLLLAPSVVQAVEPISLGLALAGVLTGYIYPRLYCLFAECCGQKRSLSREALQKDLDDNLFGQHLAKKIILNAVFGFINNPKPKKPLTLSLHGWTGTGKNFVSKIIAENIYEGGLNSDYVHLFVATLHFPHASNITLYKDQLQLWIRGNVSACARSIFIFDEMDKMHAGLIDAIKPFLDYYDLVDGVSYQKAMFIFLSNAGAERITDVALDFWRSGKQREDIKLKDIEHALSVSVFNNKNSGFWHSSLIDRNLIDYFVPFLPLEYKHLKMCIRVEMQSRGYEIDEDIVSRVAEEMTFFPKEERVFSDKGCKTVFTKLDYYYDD
Chain of Fibroblast growth factor 2 (Homo sapiens) (P09038 whole entry, looked up): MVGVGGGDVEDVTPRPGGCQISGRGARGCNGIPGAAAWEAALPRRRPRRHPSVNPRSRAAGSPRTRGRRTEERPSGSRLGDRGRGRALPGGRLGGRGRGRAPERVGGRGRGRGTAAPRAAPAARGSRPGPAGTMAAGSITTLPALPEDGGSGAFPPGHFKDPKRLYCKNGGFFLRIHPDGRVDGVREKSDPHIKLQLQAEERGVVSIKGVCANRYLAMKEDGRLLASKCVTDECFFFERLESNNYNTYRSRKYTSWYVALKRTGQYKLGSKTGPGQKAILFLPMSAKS
Chain of Streptavidin (Streptomyces avidinii) (P22629 whole entry, looked up): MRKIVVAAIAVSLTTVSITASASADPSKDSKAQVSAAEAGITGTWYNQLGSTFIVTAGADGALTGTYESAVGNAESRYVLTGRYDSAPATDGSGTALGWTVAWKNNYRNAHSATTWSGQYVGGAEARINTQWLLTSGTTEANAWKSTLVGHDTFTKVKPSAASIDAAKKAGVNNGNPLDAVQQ

Take `COc1ccc([Si](C)(C)[C@H]2[C@H](CC(=O)N3CCC[C@H]3CO)O[C@@]3(C(=O)N(Cc4cccc(N5C(=O)COc6ccccc65)c4)c4ccccc43)[C@@H]2C)cc1`: the composite z-score in test [1] was 0.514; in [2], 0.885; in test [3] it was 0.392; in [4] it was -0.07; in test [5], 0.727; in test [6], 1.68. Also, the composite z-score in the test with Lefty1 is 0.994; in [8], -0.32; in test [10] it was 0.156; in [15], 0.0527; in [16] it was -0.157; with Torsin-1A (Homo sapiens) [17], 0.419. The composite z-score with Torsin-1A (Homo sapiens) [18] was determined as 0.889; in test [19], 1.92. Besides, the z-score was 4.31 in test [7]; -2.36 (inactive) in [9]; -2.16 (inactive) in test [11]; -0.201 (inactive) in test [12]; 7.18 (inactive) in test [13]; -1.22 (inactive) in [14].
Turning to `CCOC(=O)CCN1C(=O)[C@H]2[C@H]3[C@H](O)[C@H](O)CC(=NOC[C@@H](O)COCc4ccco4)[C@H]3CC[C@H]2C1=O`, the composite z-score came out at 0.659 in test [1]; 0.785 in [2]; 0.857 in test [3]; 0.894 in test [4]; 0.938 in test [5]; 0.229 in test [6]. In addition, the composite z-score in the test on Lefty1 is 0.863; in test [8], 0.288; in test [10], -0.0068; in test [15] it was 0.0794; in test [16] it was -0.0627; with Torsin-1A (Homo sapiens) [17], 0.291. In addition, the composite z-score turned out to be 0.18 with Torsin-1A (Homo sapiens) [18] and 0.856 in test [19]. Moreover, the z-score in test [7] was -1.06; in test [9], 0.586 (inactive); in [11] it was -4.31 (inactive); in test [12] it was -0.284 (inactive); in test [13], 1.41 (inactive); in test [14], 0.749 (inactive).
On to `O=C1O[C@@H](c2ccccc2)[C@@H](c2ccccc2)N2[C@@H](c3ccc(O)cc3)[C@]3(C(=O)Nc4ccccc43)[C@@H](C(=O)O)[C@H]12`, for which the composite z-score in test [1] is 3.02; in test [2], 1.2; in test [3] it was 0.49; in test [4], 0.508; in test [5], -0.167; in test [6], -0.352. The composite z-score is -0.351 in the test with Lefty1; 0.547 in test [8]; -0.0286 in test [10]; 0.0078 in [15]; 0.0442 in test [16]; 0.509 with Torsin-1A (Homo sapiens) [17]. Moreover, the composite z-score is 0.548 with Torsin-1A (Homo sapiens) [18] and -0.192 in test [19]. The z-score in test [7] was -0.517; in test [9], -0.0041 (inactive); in test [11], -4.36 (inactive); in test [12] it was 0.0547 (inactive); in test [13], 0.568 (inactive); in test [14], 0.532 (inactive).
`CC1(C)OCC(C(O)C2=CCCCC2=O)CO1` (stereo not given): the composite z-score in test [1] amounted to 0.485; in [2], 0.279; in test [3] it was 0.0102; in [4], 0.945; in test [5], 0.97; in test [6] it was 0.938. The composite z-score was 1.33 in the test with Lefty1; 0.731 in test [8]; 0.24 in [10]; 0.412 in [15]; -0.133 in [16]; 0.429 with Torsin-1A (Homo sapiens) [17]. The composite z-score in the test with Torsin-1A (Homo sapiens) [18] stood at 0.803; in test [19] it was 1.5. Besides, the z-score in test [7] is -0.867; in test [9] it was 0.114 (inactive); in [11] it was 0.956 (inactive); in test [12] it was -0.432 (inactive); in test [13] it was -0.431 (inactive); in test [14], 0.476 (inactive).
For `O=C(CS)NCCCCCNC(=O)[C@@H]1C[C@@H]2C(=O)N[C@@H](Cc3ccccc3)C(=O)N2[C@@H]1c1ccc(O)cc1`, the composite z-score is 2.33 in test [1]; 1.21 in test [2]; 0.661 in [3]; -0.0141 in test [4]; 1.31 in [5]; 1.29 in test [6]. Further, the composite z-score is 0.233 in the test on Lefty1; 0.304 in test [8]; 0.835 in test [10]; -0.859 in test [15]; -0.128 in [16]; 0.489 with Torsin-1A (Homo sapiens) [17]. Also, the composite z-score with Torsin-1A (Homo sapiens) [18] worked out at 0.845; in test [19], 0.981. The z-score in test [7] is -0.208; in test [9], -3.79 (inactive); in test [11] it was -0.0984 (inactive); in [12], -0.616 (inactive); in [13] it was 0.692 (inactive); in [14] it was -0.981 (inactive).
